High-throughput results from PubChem BioAssay.
This is a sample that favours compounds with a hit; in the whole collection about 2% have one here.
MsrA act: activates bovine MsrA enzyme | AID 602163 | actives 0.3% (n = 360,000) | purified bovine MsrA, absorbance read-out | activation, % at 10.6 µM; in the data active = activation above about 7.5%;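 note: 0% = vehicle and 100% = reference activator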
Mot1-301 SUMO: blocks SUMOylation pathway, rescuing yeast Mot1-301 growth; actives 1% (n = 320,000); AID 2716; S. cerevisiae Mot1-301 growth rescue, ATP luminescence, 38.5C; percent above DMSO median, 100 means doubled; growth rescue, % at 18.8 µM;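 active = every valid replicate shows activation above 250% relative to neutral control wells; inactive = the rest, any valid replicate at or below 250%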;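 note: OY570 slx delta 5 strain wells were the positive control but not used for scaling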
PKA-R1A act: activators of PKA-R1A complex; P00514+P68181; PKA-R1A dissociation, Cy5-IP20 fluorescence polarization; scaled: DMSO 0%, 113 µM cGMP 100%; activation, % at 11.4 µM; actives 0.083% (n = 340,000); AID 504707;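 active = percent activation above the mean of all tested compounds plus 3 SD, cut at about 19% in these data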;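 note: higher means more PKAc released from R1A so a rise in polarization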
MsrA inh: inhibits bovine methionine sulfoxide reductase A | inhibition, % at 15.5 µM | AID 651718 | purified bovine MsrA, absorbance read-out | actives 0.75% (n = 360,000); in the data active = inhibition above about 4.5%;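 note: 0% = vehicle wells with enzyme and 100% = reference inhibitor wells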
PKA-R2B act: PKA-R2B complex activation | PKA-R2B holoenzyme dissociation, Cy5-IP20 fluorescence polarization; R2B truncated from residue 108, S112A mutant; 0% DMSO only, 100% 113 µM cGMP | activation, % at 11.4 µM | actives 0.079% (n = 340,000) | AID 504700;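 active = activation above a cutoff set at the mean over all compounds plus 3 SD, cut at about 18% in these data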;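 note: higher means more holoenzyme dissociation and a rise in polarization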
Target sequence (P31323 whole entry, looked up, other chains not shown, the tested form may be a part): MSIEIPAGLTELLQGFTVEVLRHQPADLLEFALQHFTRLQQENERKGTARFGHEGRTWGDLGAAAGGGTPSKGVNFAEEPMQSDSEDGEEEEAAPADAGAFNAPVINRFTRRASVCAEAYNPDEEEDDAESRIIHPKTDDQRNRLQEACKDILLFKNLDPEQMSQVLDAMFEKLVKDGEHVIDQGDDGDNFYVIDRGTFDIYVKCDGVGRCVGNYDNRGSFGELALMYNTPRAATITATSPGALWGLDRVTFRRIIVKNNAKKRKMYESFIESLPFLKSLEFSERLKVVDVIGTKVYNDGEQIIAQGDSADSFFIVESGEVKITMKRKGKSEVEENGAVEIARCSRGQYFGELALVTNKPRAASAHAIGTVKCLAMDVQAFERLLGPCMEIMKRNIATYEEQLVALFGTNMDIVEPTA
Yeast Mot1 SUMO: SUMO pathway inhibitors in yeast Mot1-301 growth; growth activity, percent, % at 42 µM; S. cerevisiae Mot1-301 galactose growth, ATP luminescence, 24 h; -100 = growth of slx-deleted rescue strain; 2,300 tested, under 10 active; shares compounds with Mot1-301 SUMO;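 active = Signal drops as the depositor expects, and the fitted half-maximal dose is no more than ten times the top valid tested dose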;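 note: more negative values mean stronger growth rescue toward the control strain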
An asterisk follows results filed as active; . = no result shown; + = active, no number; ! = not active in a repeat; [ ] = dose if it differs, or a comment.

SMILES	MsrA act	Mot1-301 SUMO	PKA-R1A act	MsrA inh	PKA-R2B act	Yeast Mot1 SUMO
CCOc1cccc(C=NNc2nc(=O)cc(C(=O)OC)s2)c1O	.	.	.	1	.	.
Cn1c(CCN2CCOCC2)nc2cc(NC(=O)COc3ccccc3)ccc21	-13	+	4	0	6	1
CCOC(=O)N1CCC(NS(=O)(=O)c2ccc3c(c2)oc(=O)n3C)CC1	-15	-9	-9	1	2	.
COc1ccc(OCC(=O)Nc2ccc(C)cc2)cc1	-2	859*	-6	-1	-2	0
Cc1sc2nc(CN3CCCC3)nc(NCc3ccncc3)c2c1C	0	802*	-8	0	-14	0
O=c1cc(-c2ccccc2)nc(N2CCN(Cc3ccccc3)CC2)[nH]1	-6	479*	-1	0	0	0
O=C(Nc1cccc(Cl)c1)NN(c1ccccc1)C1CCS(=O)(=O)C1 (stereo unspecified)	.	.	.	0	.	.
COc1ccc(C2CC(=O)C(c3ccc(Cl)cc3)=CN2Cc2ccccc2)cc1 (stereo unspecified)	.	.	.	0	.	.
Cc1ccc(CN(C)C(=O)c2ccc3c(c2)NC(=O)CS3)o1	-9	364*	-15	0	-11	0
COc1c2c(cc3c1c(=O)c1ccccc1n3C)OCO2	.	.	.	0	.	.
Cc1ccc(NC(=S)N2CCN(Cc3ccc4c(c3)OCO4)CC2)c(C)c1	-2	378*	-10	-1	-2	0
C[C@]12C[C@H](O)[C@@H]3c4ccc(O)cc4CCC3[C@@H]1CCC2=O (stereo partly specified)	-3	353	-9	0	-10	.
Cc1ccc(Oc2ccc(C=O)cn2)cc1	0	2	-5	4	8	.
CCCCNC(=O)N(C)c1nncnc1C(=O)NC	-13	312	0	-1	1	.
O=C(CSc1nnc(CNC(=O)c2ccco2)o1)Nc1nc2ccccc2s1	-10	+	5	2	-6	1
COC(=O)C1=C(C)N(Cc2ccccc2C(F)(F)F)C(=NCC2CC2)NC1c1ccc(C(F)(F)F)cc1 (stereo unspecified)	.	.	.	-1	.	.
O=C(CCC(=O)Nc1ccc(F)cc1)N/N=C/c1cccs1	-2	545*	-1	0	-1	1
S=c1[nH]nc(-c2ccccn2)n1/N=C/c1ccccc1	-3	369*	-6	1	-11	0
S=C(NCCCc1cnc[nH]1)NCCCN(Cc1ccc(Cl)cc1)c1ccc(Br)cn1	-1	.	.	0	.	.
Cc1ccc(-c2nn(-c3ccccc3)cc2C(=O)N2CCN(c3ccccn3)CC2)cc1	-7	596*	3	0	-11	1
CC1(C)CC(=O)C=C(OC(=O)c2ccc(Cl)cc2)C1	-5	470*	-3	0	-6	0
COc1cc2cc(C(=O)N/N=C/c3ccccc3Cl)[nH]c2cc1OC	-15	-22	-4	1	9	.
Cc1cc(/C=N/NC(=O)c2ccsc2)c(C)n1-c1cnccn1	-11	555*	1	2	-2	0
CCCCCCCCCCOC(=O)Cn1c(COc2ccc(OC)cc2)[n+](C)c2ccccc21	3	563*!	-7	.	1	-2
CC[C@H](NC(=O)[C@H]1O[C@@H](n2cnc3c(=O)[nH]c(N)nc32)[C@H](O)[C@@H]1O)c1ccccc1	.	.	.	0	.	.
SMILES	MsrA act	Mot1-301 SUMO	PKA-R1A act	MsrA inh	PKA-R2B act	Yeast Mot1 SUMO
CCOC(=O)C1CCCN(C2CC(=O)N(c3ccc(N4C(=O)CC(N5CCCC(C(=O)OCC)C5)C4=O)cc3)C2=O)C1 (stereo unspecified)	-3	-19	7	-1	11	.
CCOc1ccc(N2C(=O)CSC23CCCCC3)cc1	-1	-4	-7	-1	-13	.
COCCN1C[C@@H](CO)O[C@@H](n2cnc3c(NC(C)C)ncnc32)C1	-2	.	.	0	.	.
Cc1cccc(C)c1NC(=S)N(CCN(C)C)C(C)c1ccccn1 (stereo unspecified)	-4	8	9	0	-8	.
CC(Oc1ccccc1)C(=O)Nc1ccccc1O (stereo unspecified)	-1	568*	-5	0	-4	1
O=C(Nc1ccccc1)N1CCN(CCc2ccccc2)CC1	-1	392*	-18	0	-12	-1
Cn1c(Cn2nnc3ccccc32)nnc1SCC(=O)c1ccc(F)cc1	1	785*	1	-1	3	0
CCCCn1c(N)c(N(CCOC)C(=O)c2cnccn2)c(=O)[nH]c1=O	-2	765*	-9	0	-13	1
COc1ccc(NC(=O)c2cc(C)no2)cc1Cl	-2	432*	2	0	-5	0
CCOc1ccc(N(C)S(=O)(=O)c2cc(-c3cc(C)no3)ccc2OC)cc1	-2	1	-3	1	-13	.
COC(=O)C1=C(C)N(Cc2ccc(C(F)(F)F)cc2)C(=NCc2cccc(C(F)(F)F)c2)NC1c1ccccc1C(F)(F)F (stereo unspecified)	.	.	.	-1	.	.
O=c1ccn2c(n1)OC1CC2OC1COC(c1ccccc1)(c1ccccc1)c1ccccc1 (stereo unspecified)	.	.	.	0	.	.
CCCCNc1ccc(C(CC(N)=O)NC(=O)Cc2cccc3ccccc23)cc1[N+](=O)[O-] (stereo unspecified)	-3	15	-13	0	-14	.
Cc1c(C(=O)NC(C)C)oc2c1-c1[nH]ncc1CC2	2	+	-11	-1	0	0
CCC(=O)OC1(C)C(=O)C2=COC(c3ccc(OC)cc3)=CC2=C(Br)C1=O (stereo unspecified)	10*	379	5	1	6	.
COc1ccc(CN2C(=O)C(=O)N(CC(N)=O)C2=O)cc1	-3	719*	-10	-1	4	0
O=C(Cc1nc2ccccc2[nH]1)c1ccc(Cl)cc1	-2	139	0	0	4	.
Cc1c(C(=O)N2CCN(CCc3ccccc3)CC2)oc2ccccc12	1	707*	-7	-1	-3	-1
CC1CCC(NC(=O)C(NS(=O)(=O)c2ccc(Br)cc2)C(C)C)CC1 (stereo unspecified)	-1	.	12	0	-2	.
